A word on the inhibition: it is the percentage by which the read-out fell short of the control.

SMILES strings stand for the structures. A number with no mark means an inactive call. Calls of active or inactive are those of the source. No stated cut-off is given here; in the data, active means inhibition above about 44%; inactive means the rest.

The target in the assay is Steroidogenic factor 1 (Homo sapiens) (UniProt Q13285). The experiment in a line: inverse agonism at SF1 nuclear receptor – cell-based, luminescence, high throughput, counter-screen for LRH-1 inverse agonist project (AID 651614).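 Further: cells cotransfected with StAR promoter reporter and SF1 expression vector; 0% = vehicle on cells with receptor and 100% = vehicle on cells lacking receptor.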 The following applies: cell-based SF1 luciferase reporter, at 3.6 µM, hits give high values.
Steroidogenic factor 1 (Homo sapiens), sequence (Q13285 whole entry, looked up): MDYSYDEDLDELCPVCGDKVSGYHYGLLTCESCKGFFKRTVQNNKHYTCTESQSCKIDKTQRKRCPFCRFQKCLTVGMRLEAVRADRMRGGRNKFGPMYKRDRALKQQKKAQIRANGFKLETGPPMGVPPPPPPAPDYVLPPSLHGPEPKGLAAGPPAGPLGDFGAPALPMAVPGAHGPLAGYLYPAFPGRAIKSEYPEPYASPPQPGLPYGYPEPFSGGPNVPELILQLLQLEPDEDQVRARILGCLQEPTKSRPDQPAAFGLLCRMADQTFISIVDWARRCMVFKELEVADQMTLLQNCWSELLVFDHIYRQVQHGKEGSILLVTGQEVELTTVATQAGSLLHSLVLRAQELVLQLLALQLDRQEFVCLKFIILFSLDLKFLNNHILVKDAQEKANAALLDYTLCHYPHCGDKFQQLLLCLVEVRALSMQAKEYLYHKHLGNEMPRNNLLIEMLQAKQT
As to `Cc1ccc(/C=C2\SC(=S)N(c3c(C)n(C)n(-c4ccccc4)c3=O)C2=O)cc1`, the inhibition is 45.5% (active). With `O=C(COc1ccc2ccc(=O)oc2c1)Nc1ccc(N2CCOCC2)cc1`, the inhibition is 45.5% (active). Regarding `Cc1nn(Cc2ccc(Cl)cc2)c(C)c1NC(=O)c1cc(C(C)C)on1`, the inhibition is 64.8% (active). For `Oc1cccc(Nc2nc(-c3ccccc3Cl)nc3ccccc23)c1`, the inhibition is 48.3% (active). In the case of `CCC(c1nnnn1-c1c(C)cccc1C)N1CCN(c2ccc(C(F)(F)F)cc2[N+](=O)[O-])CC1` (stereo not given), the inhibition is 5.25%. Turning to `CCC(=O)N1CCN(c2cc(NCC3CCCO3)c(F)cc2[N+](=O)[O-])CC1` (stereo not given), the inhibition was 50.7% (active).

For `O=C(NNc1ccccc1)C(=O)NNS(=O)(=O)c1ccc([N+](=O)[O-])cc1`, the inhibition is 27.1%. As to `Cc1ccc(Cn2cnc3ccccc32)cc1C`, the inhibition was 32.6%.

As to `O=C(CN1C(=O)NC2(CCOc3ccccc32)C1=O)Nc1cccc([N+](=O)[O-])c1` (stereo not given), the inhibition was 53.6% (active). In the case of `Cc1c(Cl)cccc1NC(=O)CS(=O)(=O)c1ccccc1`, the inhibition is 55.5% (active). As to `NNC(=O)C(Cc1ccc(O)cc1)N1Cc2ccccc2C1=O` (stereo not given), the inhibition was 29.4%. For the compound `CNC(=S)N/N=C/c1cn(Cc2ccc(C)cc2)c2ccccc12`, the inhibition is 46.8% (active). In the case of `Cc1ccsc1CNc1ncnc2ccc(-c3c(C)noc3C)cc12`, the inhibition is 28.7%. `N#Cc1c2ccc([N+](=O)[O-])cc2[n+]([O-])n1-c1ccccc1`: the inhibition is 75.4% (active). As for `O=[N+]([O-])c1ccc(N2CCN(Cc3ccccc3)CC2)c2c1no[n+]2[O-]`, the inhibition is 63.1% (active). Under `Cc1sc2ncnc(NCC(O)c3ccc([N+](=O)[O-])cc3)c2c1C` (stereo not given) stands 53.5% (active). Under `COc1ccc(NC(=O)CSc2ncnc3[nH]ncc23)cc1` stands 54.4% (active); under `CN(CC(=O)Nc1ccc(N2CCOCC2)cc1)CC(=O)Nc1ccc(N2CCOCC2)cc1`, 54.2% (active); under `CCOc1ccc(NC(=O)Cn2cc(C(C)=O)c3ccccc32)cc1`, 73.8% (active).

In the case of `O=C(CSc1nccc(=O)[nH]1)Nc1ccc(N2CCOCC2)cc1`, the inhibition was 47.8% (active). As to `N#CCSc1ccccc1NC(=O)CN1C(=O)C2CC=CCC2C1=O` (stereo not given), the inhibition is 60.2% (active). Under `CS(=O)(=O)N1CCN(c2ccc(NC(=O)CSc3nnc(-c4ccco4)o3)cc2)CC1` stands 54.1% (active). Turning to `COc1cc(-c2cc(C(=O)Nc3ccncc3)c3ccccc3n2)cc(OC)c1OC`, the inhibition was 40.5%.

On to `COc1cc2nc(/C=C/c3cc(OC)c(OC)c(OC)c3)sc2cc1SC`, for which the inhibition is 58.6% (active).

Consider `Cn1c(=O)n(C)c2cc(NC(=O)CCl)ccc21`, for which the inhibition was 61.5% (active). Under `Cn1c(=O)c2c(nc(CN3CCOCC3)n2CC(=O)c2ccccc2)n(C)c1=O` stands 1.97%; under `Cc1cc(/C=N/n2cnnc2)c(C)n1-c1ccc(OCc2ccc(Cl)cc2)cc1`, 48.3% (active).

Consider `O=C(NCc1cccnc1)c1cccc2c1C(=O)N(C1CCCCC1)C2`, for which the inhibition is 51.5% (active). Take `Cc1cccc(NC(=O)CSc2ccc(-c3ccco3)nn2)c1C`: the inhibition is 39.2%. Under `O=C(N/N=C/c1ccc(Sc2ccccn2)o1)c1cccc([N+](=O)[O-])c1` stands 40%; under `Cc1cc(C)nc(NC(=O)c2ccc([N+](=O)[O-])o2)n1`, 53.4% (active); under `O=C(Nc1cccc(NC(=O)c2ccc([N+](=O)[O-])o2)c1)c1ccco1`, 70.5% (active).

For `CCCCc1c(O)nc(SCC(=O)Nc2ccc3c(c2)CCC3)[nH]c1=O`, the inhibition was 51.8% (active). `CN(Cc1cccs1)c1nc(-c2cccnc2)nc2ccccc12`: the inhibition is 43% (active). Under `Cc1cc(O)c(NC(=O)c2cc([N+](=O)[O-])ccc2Cl)cc1C` stands 58.8% (active); under `O=C(NNc1ccc([N+](=O)[O-])cc1[N+](=O)[O-])c1ccco1`, 60% (active); under `Cc1ccc(-n2c(SCC(=O)NCc3ccco3)nc3sc4c(c3c2=O)CC(C)(C)SC4)cc1`, 44.8% (active).

On to `S=C(Nc1cccnc1)Nc1cccc2cnccc12`, for which the inhibition is 26.2%. Turning to `O=C(COC(=O)c1ccc(Br)o1)Nc1ccc2c(c1)OCCO2`, the inhibition was 63.1% (active). Consider `Cc1cc(OCC(=O)Nc2ccc(OCc3ccccc3)cc2)nc(C(C)C)n1`, for which the inhibition was 32.4%.

The record behind these values is PubChem BioAssay.
